The panel holds about 79,000 compounds, 15% with a hit somewhere; the sample as a whole holds those more often. Calls of active or inactive are those of the source. Cut-off read from the data, not from the text of the source: active = growth inhibition above about 70%; inactive = the rest.

One assay in a line: NCI Yeast Anticancer Drug Screen. Data for the bub3 strain (AID 167). The following applies: S. cerevisiae bub3 mutant strain, at 50.0 µM, stronger effect = higher value. An outline of the steps: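 Steps: expose the mutant yeast strain to compound; grow alongside vehicle-treated cultures; measure growth; express inhibition against the vehicle cultures.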
Regarding `BrCC[N+]12CC[N+](CCBr)(CC1)C2` (tested in a mixture with another compound), the growth inhibition is 78.1% (active).

With `NS(=O)(=O)CC1CC[CH-]CC1.[Cl-].[Cl-].[Cl-].[Cl-].[Cl-].[Sb+5].c1ccncc1`, the growth inhibition was -20.4% (inactive). The same measure, in the same setting: the same measure for `CC1(C)N=C(N)N=C(N)N1c1ccc(CCCCCCc2ccc(S(=O)(=O)F)cc2)cc1`: 99% (active); for `COC(=O)C1(O)c2ccccc2N=C2C1CCN2C` (stereo not given): 6.3% (inactive); for `[N-]=[N+]=CC(=O)CCC(=O)C=[N+]=[N-]`: -20.6% (inactive). Same read-out and setting: the value for `CCCCCCCCCCCCCCCC[As](CCCCCCCCCCCCCCCC)SCC1OC(OC(C)=O)C(OC(C)=O)C(OC(C)=O)C1OC(C)=O` (stereo not given) was -20.1% (inactive); that for `CCCCSP(=O)(SCCCC)N1CCCCC1` was 98.8% (active). Still for that read-out and setting: the value for `CC(C)CN(CC(C)C)[N+](=O)[O-]` was 6.05% (inactive).

As for `CN(N)c1ccc([N+](=O)[O-])cc1[N+](=O)[O-]`, the growth inhibition is -3.2% (inactive). Still for that read-out and setting: the same measure for `O=c1ccc(=O)[nH][nH]1.[Zn+2]`: -4% (inactive); for `O=C(c1cc(N(CCCl)CCCl)c([N+](=O)[O-])cc1[N+](=O)[O-])N1CCOCC1`: 19.3% (inactive). With `CCN(CC)CCn1c(=O)n(C)c2ccccc21`, the growth inhibition is -1.65% (inactive).

For `Cc1nc2cccc(F)c2c(=O)n1-c1nnc(C(F)(F)F)s1`, the growth inhibition was -6.4% (inactive). The same measure, in the same setting: the value for `O=P(O)(NCCCl)NCCCl` was -41.1% (inactive). With `Clc1ccc(C(c2ccccc2Cl)C(Cl)(Cl)Cl)cc1` (stereo not given), the growth inhibition was 47.5% (inactive). Still for that read-out and setting: the same measure for `COc1ccc(C)cc1C(CC(=O)O)CC(=O)N(CCCl)CCCl` (stereo not given): -1.95% (inactive).

For the compound `C[N+](C)(Cc1ccccc1[N+](=O)[O-])c1ccc(N(CCCl)CCCl)cc1`, the growth inhibition is -22.3% (inactive). Consider `O=C(CCCN1CCC2(CC1)C(=O)NCN2c1ccccc1)c1ccccc1`, for which the growth inhibition is 2.35% (inactive).

Turning to `NCCCC(N)P(=O)(O)O` (stereo not given), the growth inhibition is 1% (inactive). Still for that read-out and setting: the same measure for `ClCCCCBr`: 2.4% (inactive); for `CC(CN1NC12CCCC2)N1NC12CCCC2` (stereo not given): 15.6% (inactive).

A short description of another assay: NCI Yeast Anticancer Drug Screen. Data for the mlh1 rad18 strain (AID 175). Particulars: S. cerevisiae mlh1 rad18 strain growth inhibition; at 50.0 µM; stronger effect = higher value. In short, it runs like this: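 Vehicle-treated cultures served as the reference for growth inhibition in a yeast strain carrying DNA damage repair alterations exposed to each compound.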
With `O=[N+]([O-])C(CO)CCCC(CO)[N+](=O)[O-]` (stereo not given), the growth inhibition is 11.4% (inactive). The same measure, in the same setting: the value for `CN1CCC[N+](C)=C1c1ccc(N(C)C)cc1` was -7.15% (inactive); that for `COP1(=S)OCC2OC(n3cc(C)c(=O)[nH]c3=O)CC2O1` (stereo not given) was -9.25% (inactive); that for `CN(c1ccccc1)c1nc(=[N+]2CCCC2)ss1` was 24.6% (inactive). Turning to `NC(Cc1ccccc1)c1nn[nH]n1` (stereo not given), the growth inhibition is -19.3% (inactive). Same read-out and setting: the same measure for `O=C1NC(=O)C2(c3ccccc3)CCN1C2=O` (stereo not given): 10% (inactive). Consider `Cc1cc(C)c(CCN(C)C)c(C)c1C`, for which the growth inhibition is 23.4% (inactive). Turning to `O=C1N=NC(Cl)c2ccccc21` (stereo not given), the growth inhibition was -10.8% (inactive). The same measure, in the same setting: the value for `CN(C)c1ccc(C=O)cc1.[C-]#[O+].[C-]#[O+].[C-]#[O+].[Cr]` was -38.9% (inactive); that for `CC12CC/C(=N/NC(=O)Cc3c[nH]c4ccccc34)C=C1CCC1C2CCC2(C)C(OC(=O)c3ccccc3)CCC12` (stereo not given) was 34.8% (inactive); that for `COc1cccc(C2CC(=O)c3cccn32)c1` (stereo not given) was -17.2% (inactive). On the same count and under the same terms, the value for `COc1cc(CC(N)c2ccccc2)ccc1O` (stereo not given) was -18.8% (inactive).

As for `CCCCC1(CCSC(=S)OCC)C(=O)NC(=O)NC1=O`, the growth inhibition was -11.8% (inactive). On to `CC(=O)Oc1ccc(CCN(C)C2CC3CCC2(C)C3(C)C)cc1OC(C)=O` (stereo not given), for which the growth inhibition is 41% (inactive). The same measure, in the same setting: the value for `O=[N+]([O-])c1cccc(C(Cl)Cl)c1` was -2.25% (inactive); that for `CCOP(=S)(NCCCOC)OCC` was 2.4% (inactive); that for `CCOC(OC1=C(C#N)CCCC1)C(C)[Se]c1ccccc1` (stereo not given) was 34% (inactive). Still for that read-out and setting: the same measure for `FC(F)(F)[S-].FC(F)(F)[S-].[C-]#[O+].[C-]#[O+].[C-]#[O+].[C-]#[O+].[C-]#[O+].[C-]#[O+].[C-]#[O+].[C-]#[O+].[Mn].[Mn]`: 99.3% (active).

On to `BrCC[N+]12CC[N+](CCBr)(CC1)C2` (tested in a mixture with another compound), for which the growth inhibition is 42.4% (inactive). In the case of `NS(=O)(=O)CC1CC[CH-]CC1.[Cl-].[Cl-].[Cl-].[Cl-].[Cl-].[Sb+5].c1ccncc1`, the growth inhibition is 18.1% (inactive). Still for that read-out and setting: the same measure for `CC1(C)N=C(N)N=C(N)N1c1ccc(CCCCCCc2ccc(S(=O)(=O)F)cc2)cc1`: 99.4% (active); for `COC(=O)C1(O)c2ccccc2N=C2C1CCN2C` (stereo not given): 16.9% (inactive). Regarding `[N-]=[N+]=CC(=O)CCC(=O)C=[N+]=[N-]`, the growth inhibition was -67.8% (inactive). The same measure, in the same setting: the same measure for `CCCCCCCCCCCCCCCC[As](CCCCCCCCCCCCCCCC)SCC1OC(OC(C)=O)C(OC(C)=O)C(OC(C)=O)C1OC(C)=O` (stereo not given): -20.6% (inactive). Still for that read-out and setting: the same measure for `CCCCSP(=O)(SCCCC)N1CCCCC1`: 99% (active). Still for that read-out and setting: the same measure for `CC(C)CN(CC(C)C)[N+](=O)[O-]`: -12.7% (inactive); for `CN(N)c1ccc([N+](=O)[O-])cc1[N+](=O)[O-]`: -39.1% (inactive). Turning to `O=c1ccc(=O)[nH][nH]1.[Zn+2]`, the growth inhibition is -22.1% (inactive).

`O=C(c1cc(N(CCCl)CCCl)c([N+](=O)[O-])cc1[N+](=O)[O-])N1CCOCC1`: the growth inhibition is -3.75% (inactive). On the same count and under the same terms, the value for `CCN(CC)CCn1c(=O)n(C)c2ccccc21` was 20.9% (inactive). On the same count and under the same terms, the same measure for `Cc1nc2cccc(F)c2c(=O)n1-c1nnc(C(F)(F)F)s1`: 15.5% (inactive); for `O=P(O)(NCCCl)NCCCl`: -39.5% (inactive); for `Clc1ccc(C(c2ccccc2Cl)C(Cl)(Cl)Cl)cc1` (stereo not given): 12.2% (inactive). The same measure, in the same setting: the same measure for `COc1ccc(C)cc1C(CC(=O)O)CC(=O)N(CCCl)CCCl` (stereo not given): 21.6% (inactive).

`C[N+](C)(Cc1ccccc1[N+](=O)[O-])c1ccc(N(CCCl)CCCl)cc1`: the growth inhibition is 12.6% (inactive). On the same count and under the same terms, the same measure for `O=C(CCCN1CCC2(CC1)C(=O)NCN2c1ccccc1)c1ccccc1`: -2.15% (inactive); for `NCCCC(N)P(=O)(O)O` (stereo not given): 5.55% (inactive); for `ClCCCCBr`: 18.8% (inactive).

On to `CC(CN1NC12CCCC2)N1NC12CCCC2` (stereo not given), for which the growth inhibition was -35.5% (inactive).

For the origin of these results see PubChem BioAssay (NCI).
